Screening data from PubChem BioAssay.
This excerpt belongs to a sample that is enriched for hits.
Pf Dd2 growth: qHTS Primary assay for Inhibitors of Plasmodium falciparum Dd2 growth in vitro | P. falciparum Dd2 growth, SYBR Green, 72 h | Potency, µM (doses to about 28.9 µM), usual class: inhibitors | 120,000 tested, 4.3% active | AID 1347417, 2020; active = well fitted inhibition curve with a large enough effect; also: nearly all actives have a fitted effect of over 65% in size
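Readout: SYBR Green fluorescence, 485 nm excitation, 535 nm emission, after ~16 h lysis at 37C. Before that, Dd2-infected red cells (2.5% hematocrit) grew 72 h with compound, 29 uM top final concentration.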
A number is an active result; 0 = inactive; [ ] = remark or other dose.

SMILES	Pf Dd2 growth
CCOC(=O)C1=C(C)N=C2SC=C(CC(=O)N3CCOCC3)N2C1c1cccc(OC)c1OC (stereo not given)	0
Cc1cccc(C(=O)N2CCCC(c3nn[nH]n3)C2)c1 (stereo not given)	0
CNC(=O)N1CCC(C2CCN(S(=O)(=O)c3cc(F)ccc3OC)C2)CC1 (stereo not given)	0
O=S(=O)(c1ccccc1)c1nnn2c1nc(N1CCOCC1)c1ccccc12	0
CCn1nc(CC(C)C)cc1C(=O)N(C)Cc1cccc(-n2cccn2)c1	0
CS(=O)(=O)N1CCCN(Cc2ccc(C#N)cc2)CCNC(=O)CC1c1ccccc1 (stereo not given)	0
O=[N+]([O-])c1ccc(Cl)nc1N1CC2CCC(C1)N2CC(F)(F)F	0
CN(Cc1cccnc1)c1nc2c(c(=O)[nH]1)CCN(Cc1cccc(F)c1)CC2	0[5.79 µM]
Cc1ccc(-c2nn3c(=O)cc(CN4CCN(C(=O)COc5ccc(C)c(C)c5)CC4)nc3s2)cc1	0
Cc1ccc2c(c1)-c1c(c(C(=O)N3CCN(c4cc(C)ccc4C)CC3)nn1C)CS2	12.6µM
CC(C)(C)C1CCC2(CC1)NC(=O)N(CC(=O)NC1CCc3ccccc31)C2=O (stereo not given)	0
O=C(NC1CC1)c1ccc2nnc(-c3ccc(F)cc3)n2c1	0
O=C(O)C1(CCc2ccccc2)CCCN(c2ncnc3nc[nH]c23)C1 (stereo not given)	0
CN(CCO)C[C@@H]1CN(C(=O)Cc2c(F)cccc2Cl)C[C@@H]1CO	0
Cc1ccc(NC(=O)NC2CCN(C(=O)N3CC4CC(C3)[C@H]3CCCC(=O)N3C4)CC2)cc1C (stereo not given in full)	0
COc1ccc(NC(=O)Cn2cc(C(=O)C3CCCCC3)c3ccccc32)cc1	0
CCc1cccc(C)c1NC(=O)Nc1csc2c1CCCC2	0[5.79 µM]
Cc1cccc(-n2nc(C)c(CCC(=O)N(C)C(C)C)c2Oc2ccc(F)cc2F)c1	0
COc1ccc(C(=O)NCCn2c(C)cnc2C2CC2)cn1	0
O=C(NC[C@H]1O[C@H](Cc2cc(COc3ccccc3)on2)CC[C@@H]1O)c1ccc2c(c1)OCO2	0
Cc1cc(C)c(NC(=O)Cn2c(=O)n(Cc3ccccc3)c(=O)c3c(C)c(C(=O)N(C)C)sc32)c(C)c1	0
CCOc1ccccc1CN1CCC2(CCN(C(=O)Cc3ccc(F)cc3)CC2)Oc2ccccc21	8.9µM
Cc1ccc([S+](=O)([O-])N2CCCC(c3nn(-c4ccc(Cl)cc4)c(=O)[nH]3)C2)cc1 (stereo not given)	0
CS(=O)(=O)c1ccc(O[C@H]2COCCN(Cc3cccnc3)C2)cc1	0
CN(C)C(=O)NC[C@@H]1CC[C@H]2C[C@@H]1C2(C)C	0
SMILES	Pf Dd2 growth
C=CCN(C)CC[C@@H]1CC[C@H](O)[C@@H](C(=O)NC2CCCCC2)O1	0
O=C1c2[nH]nc(-c3ccccc3O)c2C(c2cccc(Br)c2)N1Cc1ccncc1 (stereo not given)	0
CCn1nnc2cc(C(=O)Nc3cccc(C(F)(F)F)c3)ccc21	0
CC(=O)N1CCc2nc(-c3ccc(Cl)cc3)nc(-c3ccccc3)c2C1	0
COCCNC(=O)C[C@@H]1C[C@H]2O[C@H](CNCc3ccncc3F)[C@@H](O)[C@H]2O1	0
COc1ccccc1Nc1nn2c(=O)c3ccc(C(=O)Nc4ccc(F)cc4)cc3nc2s1	0
Cc1cccc(CN2C(=O)c3ccccc3Sc3ccc(C(=O)N4CCCC4)cc32)c1	14µM
COc1cc(C(=O)N2CCC(c3nc4ccccc4s3)CC2)cc(OC)c1OC	0
CNC(=O)Nc1cccn2nc(-c3ccccc3)nc12	0
OCc1ccc(CNC2(Cc3cc(COc4ccccc4)on3)COC2)o1	0
O=C1CCCCC(CNC(=O)c2ccccn2)N1 (stereo not given)	0
CCOc1ccc(CCNc2ncnc3onc(-c4ccc(Cl)cc4)c23)cc1OCC	0
COc1ccc(CNC(=O)c2ccc3c(Cl)c4c(nc3c2)CCCC4)c(OC)c1	0
C=CCCC(CN1CCCC1)Oc1ccc(C(=O)NCC)cn1 (stereo not given)	3.2µM
O=C(c1ccc(Cl)nc1)N1CCc2nc(-c3ccc(Cl)cc3)nc(-c3ccccc3)c2C1	0
O=C(Nc1ccc(Cl)cc1)N1CCC(c2nnc3n2C(C(=O)N2CCOCC2)CC3)CC1 (stereo not given)	0
COC(=O)CN1C(=O)[C@@H]2C[C@@H](O)CN2C2(CNC2)C1=O	0
Cc1noc(C)c1-c1cc(-c2ccccc2C(F)(F)F)cn2cncc12	6.3µM
O=C(CNC(=O)c1cnccn1)NC1CCCc2c1[nH]c1ccc(Cl)cc21 (stereo not given)	0
O=C1N[C@@H](Cc2c[nH]c3ccccc23)C(=O)N2CCN(C(=O)c3cccnc3)C[C@@H]12	0
COc1ccc(-c2cc3ccc(O)c(CN4CCOCC4)c3oc2=O)cc1	11µM
COC1CN(c2ccc(C)cc2)C12CCN(C(=O)CC(C)C)CC2 (stereo not given)	0
CCC(=O)N1CCc2cc(Br)cc(S(=O)(=O)N3CCC(C(=O)Nc4ccc(OC)cc4)CC3)c21	0
CC(C)(C)CN1CCC2(Cc3ccccc3CNC2=O)C1 (stereo not given)	0
CCc1ccc(-n2c(SCc3nc(-c4cc(OC)ccc4OC)no3)nnc2-c2ccccc2)cc1	11.2µM
SMILES	Pf Dd2 growth
Cc1cc(C)c(-c2n[nH]c3c2C(c2ccccc2F)N(Cc2ccco2)C3=O)c(O)c1 (stereo not given)	3.98µM
COc1ccccc1CCC(=O)NC(C)C(=O)N1CCN(c2ccccn2)CC1 (stereo not given)	0
C#CCNC(=O)[C@H]1C[C@@H](O)[C@H](O)[C@@H]2N=C(Nc3cccc(C(F)(F)F)c3)S[C@@H]21	0
CCn1cc(CNCc2ccc(OCC(O)CN3CCSCC3)c(OC)c2)cn1 (stereo not given)	0
Cc1ccc(NS(=O)(=O)c2cc(Br)cc3c2N(C(=O)C2CC2)CC3)cc1C	0
COc1cc(=O)n2c(c1C(=O)NC1CCCCCC1)CCCC2	0
COCCNc1ncnc2c1c(-c1ccccc1)cn2-c1cccc(Cl)c1	0
CCN1CCC2(Cc3ccccc3CN(C(=O)Cc3ccc(O)cc3)C2)C1 (stereo not given)	0
CCOC(=O)c1ccc(OCC2c3cc(OC)c(OC)cc3CCN2C(=O)Cc2ccc(F)cc2)cc1 (stereo not given)	10µM
CC(C)(C)OC(=O)N1CCC(c2c(C(=O)NCc3cccc(Cl)c3)cnn2-c2ccc(F)cc2)CC1	11.2µM
CCN(CC)C(=O)N1CCCC(Cc2ncc(C)n2Cc2ccc(F)cc2)C1 (stereo not given)	3.55µM
Cc1ccccc1-c1nccc2c(=O)cc(C3=CCOCC3)oc12	10µM
O=C(O)c1ccc(CN2Cc3[nH]cnc3C[C@H]2c2nc(-c3cccc([N+](=O)[O-])c3)no2)cc1	0
CCn1ccc(C(=O)N2CCCC(CN3CCC(C)CC3)CC2)n1 (stereo not given)	0
COCC(=O)N(C)C1CCCc2ccccc21 (stereo not given)	0
CCc1ccc(NC(=O)c2ccc(F)c(S(=O)(=O)N(C)C3CCCCC3)c2)cc1	11µM
Cc1oc(-c2ccccc2)nc1CN1CCCC(C(=O)NCCc2noc(-c3ccccc3)n2)C1 (stereo not given)	0
